Source: PubChem BioAssay (NCATS)
Results filed as inconclusive are left out. Calls of active or inactive are those of the source. Unless noted, the call rests on the fitted dose curve; in most records, active means well fitted curve in the direction sought with a large enough effect; inconclusive means small, poorly fitted or top-dose-only effect, or another doubt; inactive means no such curve, though single readings can be large; an effect the other way counts as inactive or inconclusive.

Tests used:
[1] = qHTS assay for cell viability of HEK293 cells (AID 743288); conditions: ATP luminescence (CellTiter-Glo), 18 h, stronger effect = lower value; further: on the % scale 0 is the no-effect control and ±100 the full control effect; nearly all actives have a fitted effect of over 50% in size
Summary of the method: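 The Tox21 protocol used parental HEK293 cells treated for 18 h at 37 C with compounds delivered by pintool; ATP-coupled luminescence after 30 min at room temperature gave viability.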

[2] = qHTS assay for cell viability of the p53RE-bla HCT-116 cell line (AID 743292); conditions: p53RE-bla HCT-116 viability, ATP luminescence, 16 h; series mostly up to 95 µM; further: on the % scale 0 is the no-effect control and ±100 the full control effect; nearly all actives have a fitted effect of over 55% in size
Summary of the method: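 HCT-116 p53RE-bla cells seeded 4,000/well; 5 h at 37 C; compound (DMSO) added; 16 h at 37 C; CellTiter-Glo added, 30 min RT; luminescence read.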

[3] = qHTS profiling of the MIPE4 collection as inhibitors of Plasmodium falciparum (3D7) proliferation (AID 743344; call rule not given here;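 further: scaled between DMSO vehicle wells and 0.29 µM artemisinin as full inhibition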); conditions: P. falciparum 3D7 in erythrocytes, SYBR Green DNA fluorescence, 72 h; at 28.5 µM (top of the series) unless noted
Summary of the method: (§1)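 Erythrocytes infected with P. falciparum (0.3% parasitemia, 2.5% hematocrit) incubated with compounds 72 h at 37 C, 5% CO2. Lysis with saponin/Triton buffer containing SYBR Green I, overnight at room temperature in the dark; DNA fluorescence (485/535 nm) normalised to 0.29 uM artemisinin and DMSO.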

[4] = qHTS profiling of the MIPE4 collection as inhibitors of Plasmodium falciparum (DD2) proliferation (Rep 2) (AID 743346; call rule not given here); conditions: P. falciparum Dd2 in erythrocytes, SYBR Green DNA, 72 h; at 28.5 µM (top of the series) unless noted
Summary of the method: as §1

[5] = qHTS profiling of the MIPE4 collection as inhibitors of Plasmodium falciparum (HB3) proliferation (AID 743347; call rule not given here;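 further: plate controls were DMSO vehicle wells for no effect and artemisinin wells for full effect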); conditions: P. falciparum HB3 in erythrocytes, SYBR Green DNA, 72 h; at 28.5 µM (top of the series) unless noted
Summary of the method: as §1

[6] = High-throughput drug toxicity screening in the BPDCN cell line Gen2.2 (AID 1224824; call rule not given here;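 further: cells exposed to compounds for 48 h before reading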); conditions: Gen2.2 BPDCN cells; at 45.8 µM (top of the series) unless noted
Summary of the method: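 Gen2.2, 500 cells/well, phenol red-free RPMI/10% FBS/Pen-Strep; 48 h cpd, 37 °C/5% CO2; CTG lum, 15 min RT. Norm: DMSO = 100%, bortezomib 9.2 uM final = 0%.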

[7] = High-throughput drug toxicity screening in the BPDCN cell line Cal-1 (AID 1224825; call rule not given here); conditions: Cal-1 BPDCN cell viability, qHTS; at 45.8 µM (top of the series) unless noted
Summary of the method: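 Exponentially growing Cal-1 cells, 500 per well in phenol red-free RPMI with 10% FBS, were exposed to compounds for 48 h at 37 °C, 5% CO2. Viability was read by CellTiter-Glo luminescence and normalised to DMSO (100%) and 9.2 uM bortezomib (0%).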

[8] = qHTS assay for measurement of the activity of small molecule inhibitors on Zika virus induced Caspase-3 activity in human iPSC derived neural progenitor cells (hNPCs) (AID 1224857); conditions: hNPCs ZIKV-induced caspase-3/7, Caspase-Glo luminescence, 6 h; series mostly up to 45.7 µM; further: % of control where 0% means no effect; nearly all actives have a fitted effect of over 65% in size
Summary of the method: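 Zika virus (2 FFU/cell) infection of human iPSC-derived NPCs, 6 h, following 1 h compound preincubation. Read-out: Caspase-Glo 3/7 luminescence.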

[9] = qHTS assay for measurement of the activity of small molecule inhibitors on Zika virus induced Caspase-3 activity in human astrocytoma cells (AID 1224859); conditions: SNB-19 ZIKV-induced caspase-3/7, luminescence, 6 h; series mostly up to 45.7 µM;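 further: plate controls were ZIKV-infected untreated cells for no effect and uninfected cells for full effect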
Summary of the method: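 Caspase activation in ZIKV-infected SNB-19 cells (2 FFU/cell, 6 h) measured by Caspase-Glo 3/7 luminescence after 30 min RT; compound pre-incubated 1 h; normalised to uninfected and infected controls.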

[10] = qHTS Screen of the MIPE 4.0 Collection Against Ewings Sarcoma (RDES) (AID 1259252); conditions: RD-ES Ewing sarcoma viability, CellTiter-Glo, 48 h; series mostly up to 45.8 µM; further: nearly all actives have a fitted effect of over 35% in size; further: potency means the concentration at half of the fitted maximal effect
Summary of the method: (§2)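 Here, cells in 5% FBS RPMI were exposed for two days (48 h) to compound dilutions added four hours after plating. ATP-based CellTiter-Glo luminescence measured viability, normalized to vehicle and no-cell blanks.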

[11] = qHTS Screen of the MIPE 4.0 Collection Against Ewings Sarcoma (TC71) (AID 1259253); conditions: TC71 Ewing sarcoma viability, CellTiter-Glo, 48 h; series mostly up to 45.8 µM; further: nearly all actives have a fitted effect of over 40% in size; further: potency means the concentration at half of the fitted maximal effect
Summary of the method: as §2

[12] = qHTS Screen of the MIPE 4.0 Collection Against Ewings Sarcoma (EW8) (AID 1259255); conditions: EW8 Ewing sarcoma viability, CellTiter-Glo, 48 h; series mostly up to 45.8 µM; further: nearly all actives have a fitted effect of over 35% in size; further: potency means the concentration at half of the fitted maximal effect;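 on viability: 100% = DMSO-treated cells and 0% = medium-only wells without cells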
Summary of the method: as §2

[13] = qHTS Screen of the MIPE 4.0 Collection Against Ewings Sarcoma (TC32) (AID 1259256); conditions: TC32 Ewing sarcoma viability, CellTiter-Glo, 48 h; series mostly up to 45.8 µM; further: nearly all actives have a fitted effect of over 45% in size; further: potency means the concentration at half of the fitted maximal effect
Summary of the method: as §2

[14] = qHTS profiling of the MIPE4 collection as inhibitors of Plasmodium falciparum (DD2) proliferation (AID 743345; call rule not given here); conditions: P. falciparum Dd2 in erythrocytes, SYBR Green DNA, 72 h; at 28.5 µM (top of the series) unless noted
Summary of the method: as §1

[15] = qHTS profiling for inhibitors of Plasmodium falciparum (3D7) proliferation (AID 743322; call rule not given here;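 further: infected erythrocytes exposed to compound for 72 h before lysis; 100% = DMSO vehicle wells and 0% = 0.29 µM artemisinin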); conditions: P. falciparum 3D7 proliferation; at 28.7 µM (top of the series)
Summary of the method: as §1

[16] = qHTS profiling for inhibitors of Plasmodium falciparum (DD2) proliferation (AID 743323; call rule not given here); conditions: lower = more inhibition; at 28.7 µM (top of the series)
Summary of the method: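 1536-well qHTS; infected RBCs 0.3% parasitemia/2.5% Hct final; cpd 72 h 37 C 5% CO2; lysis buffer + SYBR Green I, o/n RT dark; FI 485/535; norm. to 0.29 uM artemisinin and DMSO, plate-stack corrected.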

[17] = qHTS profiling for inhibitors of Plasmodium falciparum (HB3) proliferation (AID 743324); conditions: Plasmodium falciparum HB3 blood-stage proliferation; at 28.7 µM (top of the series);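 further: 100% = DMSO vehicle wells and 0% = artemisinin-treated control wells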
Summary of the method: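 P. falciparum HB3 grown in erythrocytes (0.3% parasitemia, 2.5% hematocrit final) with compound for 72 h at 37 C, 5% CO2. Parasite DNA detected by SYBR Green after saponin/triton lysis overnight; normalized to 0.29 uM artemisinin and DMSO.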

SMILES	max response [1]	outcome [2]	parasite growth, % of DMSO control [3]	parasite growth, % of control (lower = inhibition) [4]	growth, % of control [5]	cell viability, % of control (lower = more cytotoxic) [6]	viability (% of control) [7]	Potency [8]	Potency [9]	Potency [10]	Potency [11]	Potency [12]	Potency [13]	parasite growth remaining, % of DMSO control (lower = more inhibition) [14]	remaining parasite growth % (stronger effect = lower value) [15]	activity, percent of control [16]	remaining proliferation (% of control), lower = more inhibition [17]
C[C@]12CC[C@@H]3c4ccc(O)cc4CC[C@H]3[C@H]1CC[C@H]2O	-7.02% (inactive)	inactive	65.8%	74%	86.3%	50.6%	12.5%	inactive	inactive	8.33 µM (active)	16.6 µM (active)	18.7 µM (active)	16.6 µM (active)				
CON=C(C(=O)N[C@@H]1C(=O)N2C(C(=O)O)=C(Cn3ccc(=N)n3CCO)CS[C@H]12)c1csc(N)n1						137%	95.7%	inactive	inactive	inactive	inactive	inactive	inactive				
Oc1ccc([C@@H]2Oc3ccc(O)cc3[C@@H]3CCC[C@@H]32)cc1			43.6%	47%		90.8%	14.4%	inactive	inactive	18.7 µM (active)	26.4 µM (active)	10.5 µM (active)	9.35 µM (active)	90.8%			
Nc1ncn([C@@H]2O[C@H](CO)[C@@H](O)[C@@H]2O)c(=O)n1			100%	92.3%	95%	15.6%	5.42%	inactive	inactive	6.62 µM (active)	4.18 µM (active)	7.43 µM (active)	4.69 µM (active)	95.9%	96.3%	90.8%	89.3%
O=C(O)CCCCCC(=O)NN=C1CCCC1			101%	194%	101%	141%	105%	inactive	inactive	inactive	inactive	inactive	inactive	100%	92.8%	96.4%	107%
O=C(O)C(=O)Nc1cccc(C2=NN=N[N]2)c1						222%	113%	inactive	inactive	inactive	inactive	inactive	inactive				
CCOc1cc2c(c(F)c1OCC)C(=N)N(CC(=O)c1cc(N3CCOCC3)c(OC)c(C(C)(C)C)c1)C2			5.53%	11.7%		4.1%	2.82%	inactive	inactive	9.35 µM (active)	10.5 µM (active)	13.2 µM (active)	8.33 µM (active)	7.24%			
Cc1onc(-c2ccccc2)c1C(=O)N[C@@H]1C(=O)N2[C@@H](C(=O)O)C(C)(C)S[C@@H]12			92.7%			73.2%	120%	inactive	inactive	inactive	inactive	inactive	inactive	99.9%			
COc1cc(C=CC(=O)CC(=O)C=Cc2ccc(O)c(OC)c2)ccc1O			4.86% [at 57.5 µM]	16.5% [at 57.5 µM]		5.74% [at 92.2 µM]	5.08% [at 92.2 µM]	inactive	inactive	7.62 µM (active)	21.5 µM (active)	6.05 µM (active)	12.1 µM (active)	7.94% [at 57.5 µM]	-1.44%	-0.402%	0.164%
c1cncc(CN2CCC(n3ncc4c(N5CCOCC5)nc(-c5ccc6[nH]ccc6c5)nc43)CC2)c1			4.76%	18.3%		12.4%	9.02%	inactive	inactive	13.2 µM (active)	13.2 µM (active)	6.62 µM (active)	5.9 µM (active)	6.76%			
C[C@@H](NCc1cc2ccccc2[nH]1)c1cccc2ccccc12			41.8%	71.9%		171%	108%	inactive	inactive	inactive	inactive	inactive	inactive	83.3%			
COc1cccc2c1C(=O)c1c(O)c3c(c(O)c1C2=O)C[C@@](O)(C(=O)CO)C[C@H]3O[C@H]1C[C@H](N)[C@H](O)[C@H](C)O1			3.34%	5.25%	1.64%	6.45%	4.57%	inactive	inactive	0.187 µM (active)	0.0743 µM (active)	0.0264 µM (active)	inactive	5.82%	-4.47%	-1.95%	4.32%
O=C(O)CCCCC(CCSCc1ccccc1)SCc1ccccc1 (stereo unspecified)			76.2%	61.5%	63.9%	54.3%	23.9%	inactive	inactive	inactive	inactive	inactive	inactive	96.3%	84%	84%	70.4%
N#CC(=C(N)Sc1ccc(N)cc1)c1ccccc1C(F)(F)F			24.4%	33.9%		7.44%	57.2%	inactive	inactive	5.9 µM (active)	10.5 µM (active)	3.32 µM (active)	5.26 µM (active)	69.5%			
CCCc1nc(C(C)(C)O)c(C(=O)O)n1Cc1ccc(-c2ccccc2-c2nn[nH]n2)cc1			87.7%	84.2%		110%	103%	inactive	inactive	inactive	inactive	inactive	inactive	93.7%			
CC(=O)N1CCN(c2ccc(OCc3nn(C)c(C)c3-c3cccc4c(CCCOc5cccc6ccccc56)c(C(=O)O)n(Cc5cccnc5)c34)cc2)CC1			5.7%	10.7%	2.86%	36.4%	2.28%	inactive	inactive	0.332 µM (active)	1.18 µM (active)	3.72 µM (active)	0.743 µM (active)	9.41%			
